Sampled rows, rich in hits. Any-hit rate of the full collection: about 2.3%.
TPT1 inh – C. albicans TPT1 enzyme inhibition; AID 1962; inhibition, % at 5 µM; recombinant caTPT1, FP RNA substrate dephosphorylation; 0.81% of 300,000 active;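 active = inhibition above the mean of all tested compounds plus 3 SD, set per screening campaign, cut at about 24% in these data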;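 note: plate controls were DMSO alone for no effect and ferristatin control at 100 nM for full effect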
IDE act – boosts human insulin-degrading enzyme activity in HEK cells; FAbeta-B cleavage, fluorescence polarization; 0% vehicle, 100% cell-free pure enzyme wells; activation, % at 5.96 µM; 0.073% of 340,000 active;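 active = activation above the mean of all tested compounds plus 3 SD, set per screening campaign, cut at about 17% in these data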
Rpn11 block – inhibitors of human proteasome Rpn11 | O00487 | human 26S proteasome, Ub4-pepOG fluorescence polarization; 20S core pre-blocked with epoxomicin | inhibition, % at 20 µM | 0.59% of 360,000 active | AID 588493;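 active = inhibition at 20 µM, scaled to each plate's controls, above about 33%, limit read from the data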
Target sequence (O00487 whole entry, looked up): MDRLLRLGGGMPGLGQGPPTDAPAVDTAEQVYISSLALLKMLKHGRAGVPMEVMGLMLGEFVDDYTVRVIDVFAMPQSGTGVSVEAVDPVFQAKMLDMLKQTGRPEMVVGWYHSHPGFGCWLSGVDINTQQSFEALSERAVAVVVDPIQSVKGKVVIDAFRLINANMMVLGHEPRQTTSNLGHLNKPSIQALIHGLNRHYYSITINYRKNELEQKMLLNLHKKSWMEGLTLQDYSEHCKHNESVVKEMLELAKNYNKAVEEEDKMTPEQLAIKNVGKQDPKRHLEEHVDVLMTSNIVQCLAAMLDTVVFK
Rin1 Abl inh – blocks binding of human Rin1 to Abl; AID 588664; inhibition, % at 7.35 µM; 0.4% of 360,000 active; TR-FRET Rin1/Abl binding, biochemical; P00519+Q13671; in the data active = inhibition above about 5%, passing the limit was not always enough
Calb FLC – affects C. albicans growth with fluconazole; growth inhibition, % (test concentration not listed); C. albicans CaCi-2 (fluconazole-resistant clinical isolate) + fluconazole, Alamar Blue growth, 48 h; 0.57% of 300,000 active; AID 1979;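 active = growth inhibition above about 58% in most replicates, limit read from the data, passing the limit was not always enough; inconclusive = exactly half the replicates above a set limit; inactive = most replicates below a set limit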;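 note: all wells also contain fluconazole at 8 µg/ml as a sub-toxic cotreatment; 0% = median of DMSO wells and 100% = median of geldanamycin control wells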
IDE cell inh – inhibits human insulin-degrading enzyme in HEK cells. FAbetaB cleavage, fluorescence polarization. inhibition, % at 5.59 µM. AID 434962. 0.41% of 320,000 active;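 active = percent inhibition above the average of all tested compounds plus 3 SD, set per screening campaign, cut at about 16% in these data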;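 note: IDE supplied by intact live HEK cells; FP after avidin binding of uncleaved biotin substrate so inhibition keeps polarization high; 0% = DMSO wells and 100% = 60 µM reference IDE inhibitor Ii1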
IDE inh confirm – confirmation of human insulin-degrading enzyme inhibitors in cells | shares compounds with IDE cell inh | HEK cells, FAbetaB cleavage, fluorescence polarization | inhibition, % at 5.59 µM | 51% of 1,200 active | AID 435028;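 active = mean inhibition across triplicate wells above the cutoff set by the earlier primary insulin-degrading enzyme screen, cut at about 16% in these data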;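 note: 0% = DMSO wells and 100% = 60 µM reference IDE inhibitor Ii1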
HEK cytotox – HEK cell cytotoxicity, counter-screen for IDE inhibitors; shares compounds with IDE cell inh; HEK293 cytotoxicity, ATP luminescence; inhibition, % at 5.59 µM; 28% of 1,200 active; in the data active = inhibition above about 22%;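 note: 0% = vehicle wells and 100% = reference cytotoxic drug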
Rpn11 inh conf – confirmation of human proteasome Rpn11 inhibitors; shares compounds with Rpn11 block; purified human 26S proteasome, Ub4-pepOG fluorescence polarization; proteasome pretreated with epoxomicin; inhibition, % at 20 µM; 29% of 1,900 active; AID 602318
MMP-2 counter – MMP-2 (human) inhibition counter-screen. shares compounds with Rpn11 block. recombinant MMP-2, FRET peptide cleavage fluorescence. inhibition, % at 20 µM. 4% of 1,900 active;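 note: human MMP-2 activated beforehand with APMA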
Thrombin inh – thrombin (bovine) inhibition counter-screen; shares compounds with Rpn11 block; bovine thrombin cleavage of Ub4-pepOG, fluorescence polarization; inhibition, % at 20 µM; 13% of 1,900 active;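 active = mean inhibition at least 40% at 20 µM, or signal 3 deviations below plate average, so some actives read negative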;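 note: plate controls were thrombin with DMSO for no effect and buffer wells lacking thrombin for full effect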
Starred values were filed as active, the others as inactive. Cut-off read from the data, not from the text of the source, unless noted: active = inhibition above about 40%; inactive = the rest.

`Cc1cccn2c(=O)c3cc(C(=O)N4CCC5(CC4)OCCO5)n(C)c3nc12` gave TPT1 inh -4, IDE act 4, Rpn11 block 69*, Rin1 Abl inh 0, Calb FLC -5, IDE cell inh 4, Rpn11 inh conf -7, MMP-2 counter -3 and Thrombin inh -8.
CCC1(CCO)C(=O)NC(=S)NC1=O was read as IDE act 4, Rpn11 block 1 and Rin1 Abl inh 1.
N#CC1=C(N)Oc2c(c(=O)sc3ccccc23)C1c1cccnc1 (stereo not given) was read as TPT1 inh 0, IDE act 5, Rpn11 block -3, Rin1 Abl inh 1, Calb FLC 12 and IDE cell inh 4.
`CC(C)OCCCNC(=O)c1c(N)n(CC2CCCO2)c2nc3ccccc3nc12` (stereo not given) gave TPT1 inh 3, IDE act -2, Rpn11 block 45*, Rin1 Abl inh 10, Calb FLC -13, IDE cell inh -5, Rpn11 inh conf 7, MMP-2 counter -13 and Thrombin inh 4.
For Cc1cc(C=C2C(=O)N(C)C(=S)N(C)C2=O)c(C)n1-c1ccncc1 the results were TPT1 inh 19, Rpn11 block 42*, Rin1 Abl inh 0, Calb FLC -5, IDE cell inh -1, Rpn11 inh conf 7, MMP-2 counter -10 and Thrombin inh 11.
For O=P(N[C@@H](c1ccccc1)[C@@H]1C[C@H]1CO)(c1ccccc1)c1ccccc1 the results were TPT1 inh 0, IDE act 0, Rpn11 block -2, Rin1 Abl inh 0, Calb FLC 33 and IDE cell inh -1.
`CCOC(=O)c1c(-n2c(C)cc(C=C3C(=O)NC(=S)NC3=O)c2C)sc2c1CCCC2` gave TPT1 inh 20, IDE act -18, Rpn11 block 43*, Rin1 Abl inh -4, Calb FLC 23, IDE cell inh 5, Rpn11 inh conf 35, MMP-2 counter 23 and Thrombin inh 17.
Cc1cc(/C=C2/C(=O)NC(=O)N(Cc3ccco3)C2=O)c(C)n1-c1ccccc1 was read as TPT1 inh 23, IDE act -4, Rpn11 block 12, Rin1 Abl inh 2, Calb FLC 3 and IDE cell inh 7.
For CCn1c(O)c(/C=N/N2CCOCC2)c(=O)n(CC)c1=S the results were TPT1 inh 23, IDE act 4, Rpn11 block 4, Rin1 Abl inh 1, Calb FLC 6 and IDE cell inh 0.
For COc1ccc(-n2c(/C=C/c3ccc(O)cc3)nc3ccccc3c2=O)cc1 the results were TPT1 inh 8, IDE act -34, Rpn11 block 48*, Rin1 Abl inh -3, Calb FLC 10, IDE cell inh 31*, IDE inh confirm 76*, HEK cytotox 15, Rpn11 inh conf 15, MMP-2 counter 47* and Thrombin inh 4.
`CC(=O)C1C(N2CC2)CC2C3CC=C4CC(O)CCC4(C)C3CCC21C` (stereo not given) gave IDE act -3, Rpn11 block 7 and Rin1 Abl inh 7.
Screening CC(C)COC(=O)c1ccccc1C(=O)OCC(C)C returned TPT1 inh 0, IDE act 1, Rpn11 block -4, Rin1 Abl inh -1, Calb FLC -2 and IDE cell inh -5.
For CCOc1ccc(-n2c(O)c(C=Nc3ccc(NC(C)=O)cc3)c(=O)[nH]c2=O)cc1 the results were TPT1 inh -2, IDE act 4, Rpn11 block -4, Rin1 Abl inh 1, Calb FLC 0 and IDE cell inh -2.
Screening COc1ccc2[nH]cc(CCN=C(N)N)c2c1 returned TPT1 inh -3, IDE act 8, Rpn11 block 1, Rin1 Abl inh 4, Calb FLC -9 and IDE cell inh -4.
Screening CCN1/C(=C\C=C\C2=[N+](CC)c3ccccc3C2(C)C)C(C)(C)c2ccccc21 returned TPT1 inh -203, IDE act -95, Rin1 Abl inh -24, Calb FLC -6, IDE cell inh 82*, IDE inh confirm 173* and HEK cytotox 120*.
COc1ccc(N2C(=O)/C(=C/c3cccs3)C(=O)NC2=S)cc1 was read as TPT1 inh 2, IDE act 2, Rpn11 block 7, Rin1 Abl inh 0, Calb FLC -3 and IDE cell inh 7.
For C[CH2][Hg][S]c1ccccc1C(=O)O the results were TPT1 inh -4, IDE act -50, Rpn11 block 9, Rin1 Abl inh -4, IDE cell inh 53*, IDE inh confirm 21* and HEK cytotox 122*.
Screening O=c1c2ccccc2nc(/C=C/c2ccc(O)cc2)n1-c1ccc(O)cc1 returned TPT1 inh 10, IDE act -70, Rpn11 block 17, Rin1 Abl inh -4, Calb FLC -1, IDE cell inh 62*, IDE inh confirm 133* and HEK cytotox 21.
`O=c1[nH]c(=O)n(Cc2ccccc2)c(O)c1/C=N/NCCO` gave TPT1 inh 24, Rpn11 block 47*, Rin1 Abl inh 0, Calb FLC 2, IDE cell inh 16*, IDE inh confirm 2, HEK cytotox 6, Rpn11 inh conf 39, MMP-2 counter -33 and Thrombin inh 25.
CCN1C(=O)C(=C2C=C(C)N(Cc3ccco3)C(C)=C2)C(=O)N(CC)C1=S was read as TPT1 inh 3, IDE act 3, Rpn11 block -7, Rin1 Abl inh -23, Calb FLC 41 and IDE cell inh 5.
Screening CCOC(=O)c1c(C)n(Cc2ccccc2)c2ccc(OCC(O)CNC(C)(C)C)cc12 (stereo not given) returned TPT1 inh -2, IDE act -19, Rpn11 block -38, Rin1 Abl inh 1, Calb FLC -16, IDE cell inh 38*, IDE inh confirm 19* and HEK cytotox 18.

Screening results: PubChem, several laboratories
